Results: PubChem BioAssay (NCI)
About 83,000 compounds went through this panel and 20% of them were active in at least one assay; those are over-represented in the sample as a whole.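 Results are percent growth after 48 hours of single-concentration exposure. 100 means growth as in untreated cells, lower positive values show inhibition; negative values down to -100 show cell death.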 Active and inactive are the calls of the source. How the source made its calls: active means growth percent below 10; inactive means the rest.

Columns and labels:
Assay in all cases: NCI-60 one-dose screen, 48 h (100 = growth as untreated, 0 = no growth, -100 = all killed)
Conditions in all cases: 10 µM unless noted
NCI-H23 lung = test system: NCI-H23 lung
NCI-H226 lung = test system: NCI-H226 lung
NCI-H322M lung = test system: NCI-H322M lung
HOP-62 NSCLC = test system: HOP-62 NSCLC
NCI-H460 lung = test system: NCI-H460 lung
HOP-92 NSCLC = test system: HOP-92 NSCLC
NCI-H522 lung = test system: NCI-H522 lung
A549/ATCC NSCLC = test system: A549/ATCC NSCLC
786-0 renal = test system: 786-0 renal
COLO 205 colon = test system: COLO 205 colon
DU-145 prostate = test system: DU-145 prostate
K-562 leukemia = test system: K-562 leukemia
MALME-3M melanoma = test system: MALME-3M melanoma
MDA-MB-231 breast = test system: MDA-MB-231 breast
SF-268 CNS = test system: SF-268 CNS
SF-295 CNS = test system: SF-295 CNS
SF-539 CNS = test system: SF-539 CNS
UACC-257 melanoma = test system: UACC-257 melanoma
M14 melanoma = test system: M14 melanoma

Measured: growth

Cc1nc2sc(C(=O)Nc3ccccc3)c(N)c2cc1C(=O)c1ccc(C(F)(F)F)cc1
inactive: NCI-H23 lung 93.5% | NCI-H226 lung 99.6% | NCI-H322M lung 102% | HOP-62 NSCLC 91.1% | NCI-H460 lung 70.2% | HOP-92 NSCLC 116% | NCI-H522 lung 89.1% | A549/ATCC NSCLC 42.8% | 786-0 renal 95.3% | COLO 205 colon 104% | DU-145 prostate 106% | K-562 leukemia 101% | MALME-3M melanoma 101% | MDA-MB-231 breast 101% | SF-268 CNS 101% | SF-295 CNS 94.2% | SF-539 CNS 93.5% | UACC-257 melanoma 101% | M14 melanoma 93.4%

c1ccc(-c2nnc(Nc3ccc4c(c3)OCCO4)o2)c(NCc2ccncc2)c1
active: NCI-H23 lung 2.75% | NCI-H226 lung -9.34% | NCI-H460 lung 4.52% | NCI-H522 lung -34.5% | COLO 205 colon -68.8% | DU-145 prostate -22% | SF-295 CNS 3.68% | SF-539 CNS -2.94% | M14 melanoma -17.8%
inactive: NCI-H322M lung 40.4% | HOP-62 NSCLC 25.3% | HOP-92 NSCLC 77.7% | A549/ATCC NSCLC 22.6% | 786-0 renal 17.1% | K-562 leukemia 12.1% | MALME-3M melanoma 53.6% | MDA-MB-231 breast 15.4% | SF-268 CNS 14.3% | UACC-257 melanoma 68.3%

O=C1CCCCCCCCC(O)C(O)CCCC(c2cccs2)O1 (stereo not given)
inactive: NCI-H23 lung 91% | NCI-H226 lung 99.5% | NCI-H322M lung 113% | HOP-62 NSCLC 87.6% | NCI-H460 lung 106% | HOP-92 NSCLC 82.7% | NCI-H522 lung 91.7% | A549/ATCC NSCLC 82.7% | 786-0 renal 98.8% | COLO 205 colon 108% | DU-145 prostate 117% | K-562 leukemia 96% | MALME-3M melanoma 107% | MDA-MB-231 breast 84.8% | SF-268 CNS 95.9% | SF-295 CNS 93.7% | SF-539 CNS 106% | UACC-257 melanoma 60.9% | M14 melanoma 99.7%

COC(=O)Nc1ccc(NC(=O)OC)cc1
inactive: NCI-H23 lung 97.6% | NCI-H226 lung 96.7% | NCI-H322M lung 100% | HOP-62 NSCLC 77.7% | NCI-H460 lung 106% | HOP-92 NSCLC 84.7% | NCI-H522 lung 73.6% | A549/ATCC NSCLC 69.7% | 786-0 renal 93.3% | COLO 205 colon 111% | DU-145 prostate 110% | K-562 leukemia 103% | MALME-3M melanoma 105% | MDA-MB-231 breast 120% | SF-268 CNS 103% | SF-295 CNS 99.7% | SF-539 CNS 106% | UACC-257 melanoma 66.3% | M14 melanoma 83.7%

FC(F)(F)Oc1cccc(-c2cc(NCCCCCCNc3cc(-c4cccc(OC(F)(F)F)c4)nc4ccc(N5CCCC5)cc34)c3cc(N4CCCC4)ccc3n2)c1
active: NCI-H23 lung -19.9% | NCI-H322M lung -79.3% | HOP-62 NSCLC -14% | NCI-H460 lung -52.1% | HOP-92 NSCLC -23.9% | NCI-H522 lung -49.5% | A549/ATCC NSCLC -75% | 786-0 renal -83.4% | COLO 205 colon -51.9% | DU-145 prostate -5.9% | K-562 leukemia -48.7% | MALME-3M melanoma -96.2% | MDA-MB-231 breast -91.5% | SF-268 CNS -65.5% | SF-539 CNS 8.48% | UACC-257 melanoma -9.02% | M14 melanoma -84%
inactive: NCI-H226 lung 68.5% | SF-295 CNS 34.1%

NC(=O)c1ncn(C2OC(CO)C(O)C2O)n1 (stereo not given)
inactive: NCI-H23 lung 89% | NCI-H226 lung 87.6% | NCI-H322M lung 86.5% | HOP-62 NSCLC 71.8% | NCI-H460 lung 104% | HOP-92 NSCLC 79% | NCI-H522 lung 79.6% | A549/ATCC NSCLC 96.3% | 786-0 renal 91.6% | COLO 205 colon 94.4% | DU-145 prostate 85.1% | K-562 leukemia 61.1% | MALME-3M melanoma 93.8% | MDA-MB-231 breast 103% | SF-268 CNS 98% | SF-295 CNS 99.9% | SF-539 CNS 97.6% | UACC-257 melanoma 97.7% | M14 melanoma 92.8%

Clc1ccc(N2N=C(c3cccc(Nc4ccncc4)c3)CC2c2ccccc2)cc1 (stereo not given)
active: M14 melanoma -55.4%
inactive: NCI-H23 lung 92.6% | NCI-H226 lung 94.5% | NCI-H322M lung 92.7% | HOP-62 NSCLC 92.2% | NCI-H460 lung 98.9% | HOP-92 NSCLC 67.7% | NCI-H522 lung 80.4% | A549/ATCC NSCLC 93.9% | 786-0 renal 10.9% | COLO 205 colon 73.1% | DU-145 prostate 100% | K-562 leukemia 46% | MALME-3M melanoma 93.5% | MDA-MB-231 breast 93.2% | SF-268 CNS 78.1% | SF-295 CNS 102% | SF-539 CNS 86% | UACC-257 melanoma 101%

O=C(N/N=C/c1ccncc1)c1ccccc1Nc1cccc(C(F)(F)F)c1
inactive: NCI-H23 lung 95.5% | NCI-H226 lung 66.3% | NCI-H322M lung 88.5% | HOP-62 NSCLC 97.6% | NCI-H460 lung 103% | HOP-92 NSCLC 47.3% | NCI-H522 lung 82% | A549/ATCC NSCLC 55.6% | 786-0 renal 86.7% | COLO 205 colon 107% | DU-145 prostate 69.2% | K-562 leukemia 77.7% | MALME-3M melanoma 92.8% | MDA-MB-231 breast 79.8% | SF-268 CNS 69.5% | SF-295 CNS 94.5% | SF-539 CNS 112% | UACC-257 melanoma 62.9% | M14 melanoma 87.4%

C[C@]12CCc3nc(Nc4cccc(O)c4)sc3C1=CC[C@@H]1[C@@H]2CC[C@]2(C)/C(=N\NC(N)=S)CC[C@@H]12
active: NCI-H522 lung -12.2% | 786-0 renal -36% | DU-145 prostate 8.45% | K-562 leukemia 3.19% | SF-295 CNS -34% | SF-539 CNS -48%
inactive: NCI-H23 lung 57.3% | NCI-H226 lung 91.8% | NCI-H322M lung 73.5% | HOP-62 NSCLC 32% | NCI-H460 lung 21.3% | HOP-92 NSCLC 52.1% | A549/ATCC NSCLC 59.3% | COLO 205 colon 42.7% | MALME-3M melanoma 39% | MDA-MB-231 breast 26.2% | SF-268 CNS 37.6% | UACC-257 melanoma 74% | M14 melanoma 31.1%

CN1CCN(c2ccc3nc(-c4cc(C(C)(C)C)c(O)c(C(C)(C)C)c4)[nH]c3c2)CC1
active: NCI-H460 lung 3.88% | COLO 205 colon -56.7% | K-562 leukemia -11.3% | MALME-3M melanoma -91.6% | UACC-257 melanoma -53.2%
inactive: NCI-H23 lung 92.6% | NCI-H226 lung 96% | NCI-H322M lung 81% | HOP-62 NSCLC 69.8% | HOP-92 NSCLC 48.6% | NCI-H522 lung 75.5% | A549/ATCC NSCLC 53.4% | 786-0 renal 55.4% | DU-145 prostate 77.6% | MDA-MB-231 breast 38.6% | SF-268 CNS 72.7% | SF-295 CNS 93.7% | SF-539 CNS 64.4% | M14 melanoma 11%

Cc1ccc2[nH]c(=S)n(-c3ccc(S(=O)(=O)Nc4ccc(Cl)nn4)cc3)c(=O)c2c1
inactive: NCI-H23 lung 101% | NCI-H226 lung 98.9% | NCI-H322M lung 110% | HOP-62 NSCLC 104% | NCI-H460 lung 104% | HOP-92 NSCLC 104% | NCI-H522 lung 92.5% | A549/ATCC NSCLC 103% | 786-0 renal 60.7% | COLO 205 colon 110% | DU-145 prostate 109% | K-562 leukemia 102% | MALME-3M melanoma 101% | MDA-MB-231 breast 101% | SF-268 CNS 101% | SF-295 CNS 104% | SF-539 CNS 95.6% | UACC-257 melanoma 99.7%
active: M14 melanoma -69.5%

CCC1(CC)NC(=O)c2c(c3ccc(Cl)c(Cl)c3n2C)C1C#N (stereo not given)
inactive: NCI-H23 lung 93% | NCI-H226 lung 95.6% | NCI-H322M lung 103% | HOP-62 NSCLC 81.2% | NCI-H460 lung 98.7% | HOP-92 NSCLC 62.1% | NCI-H522 lung 86.5% | A549/ATCC NSCLC 88.6% | 786-0 renal 94.3% | COLO 205 colon 80.1% | DU-145 prostate 123% | K-562 leukemia 91.4% | MALME-3M melanoma 109% | MDA-MB-231 breast 71.2% | SF-268 CNS 90.3% | SF-295 CNS 102% | SF-539 CNS 95.4% | UACC-257 melanoma 100% | M14 melanoma 105%

O=C(CNCCO)Nc1ccc2ncnc(Nc3ccc(OCc4cccc(F)c4)c(Cl)c3)c2c1
inactive: NCI-H23 lung 98.9% | NCI-H226 lung 93.8% | NCI-H322M lung 33.4% | HOP-62 NSCLC 87% | NCI-H460 lung 88.7% | HOP-92 NSCLC 55.8% | NCI-H522 lung 46.3% | A549/ATCC NSCLC 71.6% | 786-0 renal 69.6% | COLO 205 colon 96% | DU-145 prostate 61.6% | K-562 leukemia 27.8% | MALME-3M melanoma 98.2% | MDA-MB-231 breast 87.7% | SF-268 CNS 78.1% | SF-295 CNS 95% | SF-539 CNS 87.8% | UACC-257 melanoma 101% | M14 melanoma 93.4%

COc1cc(C2CC(c3cccc(Nc4ccncc4)c3)=NN2c2cc(Cl)cc(Cl)c2)cc(OC)c1OC (stereo not given)
inactive: NCI-H23 lung 77.8% | NCI-H226 lung 87% | NCI-H322M lung 64.2% | HOP-92 NSCLC 37.4% | A549/ATCC NSCLC 17.9% | 786-0 renal 101% | MDA-MB-231 breast 19.8% | SF-268 CNS 42.4% | SF-539 CNS 70% | M14 melanoma 96.2%
active: HOP-62 NSCLC -29.2% | NCI-H460 lung -68.4% | NCI-H522 lung 0.35% | COLO 205 colon -58.7% | DU-145 prostate -18.1% | K-562 leukemia -1.05% | MALME-3M melanoma -77.9% | SF-295 CNS 1.81% | UACC-257 melanoma 1.77%

CCCc1cc2c(cc1Br)OCO2
inactive: NCI-H23 lung 96.2% | NCI-H226 lung 106% | NCI-H322M lung 108% | HOP-62 NSCLC 84% | NCI-H460 lung 106% | HOP-92 NSCLC 86.9% | NCI-H522 lung 87.9% | A549/ATCC NSCLC 80.7% | 786-0 renal 89.3% | COLO 205 colon 109% | DU-145 prostate 111% | K-562 leukemia 121% | MALME-3M melanoma 117% | MDA-MB-231 breast 113% | SF-268 CNS 106% | SF-295 CNS 96.5% | SF-539 CNS 98.8% | UACC-257 melanoma 91.5% | M14 melanoma 88.5%
